Source: PubChem
MARV entry inh: blocks Marburg virus binding to or entry into cells | Marburg virus pseudotyped entry inhibition, cell reporter | AID 540276 | Potency, µM (top dose mostly 37.8 µM), for the others: at the highest dose activity change, negative = inhibition, usual class: inhibitors | actives 1.8% (n = 300,000); calls by dose curve; tested in HEK293 cells; further: potency means the concentration at half of the fitted maximal effect
FMDV antiviral: blocks foot and mouth disease virus; Potency, µM (highest dose often 57.9 µM), without a hit: at the top dose activity change, negative = inhibition, hits mostly inhibitors; actives 1.2% (n = 410,000); AID 1159524; FMDV antiviral cell-based qHTS; calls by dose curve; tested in HEK293T cells; further: read-out not given here; potency means the concentration at half of the fitted maximal effect; nearly all actives have a fitted effect of over 45% in size
LASV entry inh: blocks Lassa virus binding to or entry into cells | Lassa virus pseudotype entry inhibition, cell reporter | Potency, µM (highest dose often 37.9 µM), for inactives: top-dose activity change, negative = inhibition, actives largely listed as inhibitors | actives 1.2% (n = 300,000); calls by dose curve; tested in HEK293 cells; further: potency means the concentration at half of the fitted maximal effect; nearly all actives have a fitted effect of over 50% in size
HCMV inh: inhibitors of human cytomegalovirus; actives 4.5% (n = 410,000); HFF cells, HCMV-luciferase reporter, 72 h; active compounds read low; activity change, negative = inhibition, % at 57.5 µM; in the data active means activity change below about -60%; inconclusive means no clear call, values can overlap the other calls; inactive means above about -39%
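Luciferase read-out from HCMV-luciferase-infected HFFs (MOI 1 PFU/cell) 72 h post infection at 37C; compounds added after 16 h cell attachment; activity normalized between buffer-only basal and Salinomycin (10uM) inhibitor controls.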
* hit, by the source's call; ? = inconclusive; . = no result given; [ ] = remark or other dose. In the library only some 6.2% were active in any assay of this set; here they are far more common. On the % scale 0 is the no-effect control and ±100 the full control effect.

SMILES	MARV entry inh	FMDV antiviral	LASV entry inh	HCMV inh
CCOC(=O)C1C(c2ccc(C(=O)O)cc2)NC(=O)NC1(O)C(F)(F)F (stereo unspecified)	6%[46.1 µM]	-13%	-2%	-72*
Cc1oc2cc3oc(=O)c(CCC(=O)NCCc4ccccc4F)c(C)c3cc2c1C	5%[46.1 µM]	32%	27%[46.1 µM]	-16
CCOc1ccccc1NC(=O)Cn1c(=O)n(Cc2ccccc2)c(=O)c2c1c1cc(C)ccc1n2C	.	0%	26%[46.1 µM]	1
NS(=O)(=O)c1ccc(N=Nc2c(O)[nH]c3ccc(Cl)cc23)cc1	.	.	2.8µM*	.
Nc1nnc(/C=C/c2ccccc2Cl)s1	7.1µM*	24%	?	79
Cc1nn(C)c(C)c1NS(=O)(=O)c1ccc(N2CCCC2=O)cc1	?	?	?	-62*
CCN(CC)CCC(=O)N1c2ccccc2CCc2ccc(NC(=O)OC(C)C)cc21	.	-9%	.	17
CCCCN1C(=O)/C(=C/C=C/c2ccco2)C(=O)NC1=S	2%[46.1 µM]	-7%	6%	20
O=C(COc1ccccc1[N+](=O)[O-])OCC(=O)N1CCC(Cc2ccccc2)CC1	?	-13%	13%	33
O=C(CSc1ccc(Cl)cc1)Nc1ccccc1N1CCN(C(=O)c2ccccc2)CC1	?	13µM*	16µM*	-21
COc1cccc(N2CCN(C3=NS(=O)(=O)C(c4ccc(C)cc4)=C3C)CC2)c1	?	13%	29%[46.1 µM]	0
CCCCC(=O)NC(=S)Nc1nnn(CCC)n1	9%[46.1 µM]	14%	-5%	-98*
CS(=O)(=O)Nc1cccc(C2=NN(C(=O)CCC(=O)O)C(c3cccs3)C2)c1 (stereo unspecified)	.	-5%	.	-16
Cc1[nH]nc2c1C(C1CC=CCC1)C(C#N)=C(N)O2 (stereo unspecified)	-25%[46.1 µM]	25µM*	-13%	-3
CCCc1cc(=O)oc2cc(C)cc(OCC(=O)N[C@@H](CSCc3ccccc3)C(=O)O)c12	.	-17%	.	-15
CC(C)(C)c1ccc(C(=O)Nc2ccc(C(=O)OCc3cc(=O)n4ccsc4n3)cc2)cc1	.	14µM*	-29%[46.1 µM]	13
CCc1ccc(NC(=O)C/C(C)=N/NC(=O)OCc2ccc(OC)cc2)cc1	31%	0%	?	-12
O=c1[nH]c2ccc(NCc3ccc(F)cc3)cc2[nH]1	.	10%	.	30
O=C(NCc1ccccc1)C(c1ccccc1)N(Cc1cccs1)C(=O)c1cnccn1 (stereo unspecified)	21µM*	-2%	-6%	-31
Cc1cc(=O)[nH]c(N/N=C/c2ccc(F)cc2)n1	-16%[46.1 µM]	2%	20%[46.1 µM]	12
CC(=O)Nc1ccc(SCC(=O)c2cc(C)n(Cc3cccs3)c2C)cc1	?	22µM*	?	-77*
O=C(CCl)NCCCCCCCCCNC(=O)CCl	8.9µM*	-22%	?	-100*
O=C(Cn1cc(C(F)(F)F)ccc1=O)N1CCN(S(=O)(=O)c2ccc(Cl)cc2)CC1	-15%	-21%	-4%	-6
c1ccc(Cn2c(CN3CCCC3)nc3ccccc32)cc1	-27%	-19%	20%	9
S=C(NCc1ccc2c(c1)OCO2)Nc1ccc(-c2nc3ccccc3[nH]2)cc1	?	?	-12%	-61*
SMILES	MARV entry inh	FMDV antiviral	LASV entry inh	HCMV inh
CC1CCN(CC(O)COCCC23CC4CC(CC(C4)C2)C3)CC1 (stereo unspecified)	6.5µM*	.	?	-75*
CCc1noc(C)c1C(=O)N1CCN(c2cccc(C)c2C)CC1	-18%	?	?	-33
CCOC(=O)[C@]12Cc3cc(OC)ccc3[C@H]1N(CCC(=O)OC)C(=O)c1cc(OC)ccc12	.	20µM*	.	-107*
Cc1nc(NCc2ccccn2)c2ccccc2n1	?	?	-43%	-84*
COCCN(C(=O)c1ccc(N2CCCC2=O)cc1)c1c(N)n(Cc2ccccc2)c(=O)[nH]c1=O	.	0%	.	0
O=C(C1CCN(S(=O)(=O)c2c(Cl)cccc2Cl)CC1)N1CCCC1	5%	11%	-6%	-5
COC(=O)c1c(C)[nH]c(C(=O)/C=C/c2ccc(C)cc2)c1C	.	?	.	-90*
Cc1cc(Oc2ccc(C(C)(C)C)cc2)nc(N2CCOCC2)n1	-23%	?	5µM*	3
O=C(OCn1ncc(Br)c(Br)c1=O)c1ccccc1Cl	10µM*	14µM*	11µM*	.
Cn1c(-c2cccc(F)c2)nc2c1c(=O)[nH]c(=O)n2Cc1ccccc1	0%[46.1 µM]	1%	8.9µM*	31
CC(C)CC(=O)NC(=S)Nc1ccccc1C(F)(F)F	13%	0%	-8%	50
O=C(CCl)N(c1ccccc1)C1CCS(=O)(=O)C1 (stereo unspecified)	?	?	?	-103*
CCc1ccc2nc(N3CCN(C(=O)c4ccccc4)CC3)sc2c1	.	?	-8%[46.1 µM]	?
CN(C)c1ccc(/C=C2\C(=O)Nc3ccccc32)cc1	2µM*	-4%	?	.
CCOc1ccc(-n2c(C)c(C(=O)O)c3cc(OC)ccc32)cc1	6.3µM*	-2%	?	?
O=C(/C=C/c1ccco1)Nc1ccc(Cl)c(S(=O)(=O)N2CCOCC2)c1	.	22µM*	.	-69*
O=C(N/N=C/c1c[nH]c2ccccc12)c1ccc2c(c1)OCCO2	?	-8%	?	179
NC(CCc1ccccc1)c1csc(Nc2ccc(C(=O)NCCCO)cn2)n1 (stereo unspecified)	.	-1%	.	32
NCC(=O)N1CCC(C(=O)N[C@@H](Cc2c[nH]c3ccccc23)C(=O)O)CC1	.	-14%	.	-21
CCc1cc2c(=O)c(-c3ccc4c(c3)OCCO4)coc2cc1OS(C)(=O)=O	5.6µM*	-1%	?	?
O=C1NC[C@H](c2ccccc2)N(CCCCC2CCCCC2)C1=O	.	-23%	.	-4
Cc1ccccc1OCC(O)CN1CCN(CC(O)COc2ccccc2C)C(C)C1 (stereo unspecified)	?	-23%	?	23
Cc1ccccc1S(=O)(=O)Oc1ccccc1C(=O)Oc1ccccc1	9%	-19%	19%	-25
CC(C)(C)Nc1ncnc2sc(-c3ccccc3)cc12	.	?	.	-73*
COc1ccc(Nc2nc(N)nc(CSc3nc4ccccc4s3)n2)cc1	-9%[46.1 µM]	?	?	-21
SMILES	MARV entry inh	FMDV antiviral	LASV entry inh	HCMV inh
COc1ccccc1N1CCN(/N=C/c2cc(OC)c(OC(C)=O)c(OC)c2)CC1	.	5%	.	1
CN(c1ccccc1)S(=O)(=O)c1ccc(NC(=S)NC(=O)c2ccccc2)cc1	-4%	-27%	?	-28
CCn1nc(CC(=O)O)c2ccccc2c1=O	0%[46.1 µM]	2%	-9%	6
c1ccc2sc(N3CCCCC3)nc2c1	1%[46.1 µM]	21%	-10%[46.1 µM]	-31
O=C1C=C2C(=CCOC2O)O1 (stereo unspecified)	.	14µM*	.	.
COc1cccc(N2CCN(c3ccc(S(=O)(=O)N4CCN(C)CC4)cc3[N+](=O)[O-])CC2)c1	?	?	?	-38
Cc1cc(C)c(C)c(OCCCCN(C)Cc2ccccc2)c1	.	-17%	.	-34
CN(c1ccc(NC(=O)Nc2ccc(OC(F)(F)F)cc2)cc1)c1ccnc(Nc2cccc(S(N)(=O)=O)c2)n1	.	.	25µM*	.
